Measurements taken from PubChem BioAssay AID588726 (The Scripps Research Institute Molecular Screening Center, 2011).
Screen size: about 360,000 compounds; about 8,200 (2.3%) were called active. The sample holds actives, similar compounds and a random draw of the others, so the mix is not that of the screen. Unmarked numbers belong to inactive results. Cut-off read from the data, not from the text of the source: active = inhibition above about 27%; inactive = the rest.

The compounds below were run against Fructose-bisphosphate aldolase (Mycobacterium tuberculosis (strain ATCC 25618 / H37Rv)) (UniProt P9WQA3) (assay: M. tuberculosis aldolase activity blockers – biochemical, fluorescence, strain H37Rv, primary screen (AID 588726;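 note: 0% = vehicle and 100% = reference inhibitor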)). Conditions: purified M. tuberculosis FBA, fluorescence read-out, at 1 µM, hits give high values.
Sequence of Fructose-bisphosphate aldolase (Mycobacterium tuberculosis (strain ATCC 25618 / H37Rv)) (P9WQA3 whole entry, looked up): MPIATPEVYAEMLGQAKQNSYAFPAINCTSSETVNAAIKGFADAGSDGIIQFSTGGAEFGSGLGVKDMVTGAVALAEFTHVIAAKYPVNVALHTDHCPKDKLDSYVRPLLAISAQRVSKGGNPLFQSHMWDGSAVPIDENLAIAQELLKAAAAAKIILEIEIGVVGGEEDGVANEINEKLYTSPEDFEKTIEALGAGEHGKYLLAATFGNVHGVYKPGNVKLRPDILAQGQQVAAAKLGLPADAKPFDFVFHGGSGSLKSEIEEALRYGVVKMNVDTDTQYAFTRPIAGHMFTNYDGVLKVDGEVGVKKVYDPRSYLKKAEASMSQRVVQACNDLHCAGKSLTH

Row | Structure (SMILES) | inhibition
1 | Cc1ccc(C)c(-n2cc(CN3CCN(C(=O)c4ncn[nH]4)CC3)c(-c3ccccc3)n2)c1 | -1.74%
2 | O=c1c(-c2ccccc2)coc2cc(O)ccc12 | 32.2% (active)
3 | Nn1c(SCC(=O)Nc2nccs2)nncc1=O | -1.98%
4 | Cc1ccc(S(=O)(=O)N(C)c2nc3ccccc3n3c(C(C)C)nnc23)cc1 | -0.15%
5 | CCOC(=O)C=Cc1ccc(C(=O)OCC)[nH]1 | -4.99%
6 | Cc1ccccc1Nc1c(-c2ccccc2)nc2ncccn12 | 2.19%
7 | COc1ccc(-c2cc(C(=O)NCCCN3CCOCC3)no2)cc1 | 3.9%
8 | O=C(N/C(=C\c1ccc([N+](=O)[O-])cc1)C(=O)N1CCOCC1)c1cccc(Br)c1 | -1.01%
9 | CCOc1ccc(NC(=O)COc2ccc(C(=O)NC3CCCc4ccccc43)cc2OC)cc1 (centres undefined) | 3.93%
10 | CC(=O)Oc1c(C(=O)c2nnc(C)o2)c(=O)n(Cc2ccccc2)c2ccccc12 | 8.77%
11 | CCSc1ccccc1C(=O)NCc1ccc(OC)cc1 | -3.44%
12 | C=CCn1c(N)c(S(=O)(=O)c2cccs2)c2nc3ccccc3nc21 | 163% (active)
13 | CCOC(=O)c1ccn(-c2nc(-c3ccco3)cc(C(F)(F)F)n2)n1 | 10.6%
14 | CNc1nccc(-c2ccc(Cl)cc2)c1C#N | 30.5% (active)
15 | OCC(O)CN(c1ccccc1)c1ccccc1 (centres undefined) | 5.53%
16 | Cc1cc(C)c(S(=O)(=O)c2ccccc2)c(OC(=O)c2c(F)cccc2Cl)n1 | 2.73%
17 | O=C(COc1ccccc1Cl)N1N=C(c2cccs2)CC1c1ccco1 (centres undefined) | 7.49%
18 | O=C(CCCCCn1c(=S)[nH]c2ccsc2c1=O)NC1CCCCC1 | 3.56%
19 | CCN(CC)C(=O)Oc1ccc(Br)cc1C(=O)Nc1ccc(F)c(Cl)c1 | -6.9%
20 | Cc1ccc(-n2c(SCC(=O)N3CCC(C(=O)O)CC3)nc3ccccc3c2=O)cc1C | -6.87%

Row | Structure (SMILES) | inhibition
21 | COc1cccc2cc(S(=O)(=O)c3ccc(C)cc3)/c(=N/NS(=O)(=O)c3ccc(C)cc3)oc12 | -1.11%
22 | COc1ccc(CCNC(=O)CCCCCNC(=O)N2CCn3c2nc2ccccc23)cc1OC | -0.38%
23 | O=C1c2ccccc2NC(c2ccccc2O)N1NS(=O)(=O)c1ccccc1 (centres undefined) | 7.05%
24 | O=C(c1cc(-c2ccco2)nc2ccccc12)N(Cc1nnc(-c2ccc(Cl)cc2)o1)C1CC1 | 46.8% (active)
25 | CC1CCN(C(=O)Cn2nnnc2CN2CCOCC2)CC1 | -0.01%
26 | CC(=O)Nc1ccc(-c2cn3cccnc3n2)cc1 | 566% [above what the read-out allows, likely interference] (active)
27 | COc1ccccc1NC(=O)COC(=O)CNC(=O)C1CCCCC1 | 2.67%
28 | Cc1c(C)n2c(SCC(=O)N3CCCC3)nnc2[nH]c1=O | -0.46%
29 | CCCCOC(=O)Nc1sc2nc(C)cc(C)c2c1-n1cccc1 | 5.62%
30 | CN(C)c1ccc(-c2nnc(-c3cccnc3)o2)cc1 | 14.1%
31 | CCOc1ccc(OCC)c(-c2c(=O)n(OCc3ccc(Cl)cc3)c3ccccc3[n+]2[O-])c1 | -1.68%
32 | COc1cc2c(cc1OC)C(Nc1ccc(S(N)(=O)=O)cc1)=NC(C)(C)C2 | 0.94%
33 | CC(C)(C)C(=O)CN1C2=NCCN2c2ccccc21 | -3.57%
34 | CNC(=O)C[C@H]1C(=O)N(Cc2ccccc2)C[C@@H]1CSC | 3.42%
35 | CS(=O)(=O)N(CC(=O)N1CCOCC1)c1ccc2c3c(cccc13)CC2 | 9.05%
36 | CCOC(=O)CSc1nnc(NC(=O)C2CC(=O)N(c3ccc(F)cc3)C2)s1 (centres undefined) | -1.95%
37 | Nc1c(-c2ccc(F)cc2)cnc2ncnn12 | 1.26%
38 | COc1ccc(C(C(=O)NC2CCCCC2)N(C(=O)Cc2c[nH]c3ccccc23)c2ccccc2)cc1OC (centres undefined) | -0.54%
39 | O=C(NCc1ccccc1)c1onc(CSc2ccncc2)c1C(=O)NCc1ccccc1 | 0.92%
40 | O=c1oc2ccccc2cc1-c1cn(-c2ccccc2)c(=S)[nH]1 | 40.4% (active)

Row | Structure (SMILES) | inhibition
41 | Cn1nnnc1-c1cc(Cl)cc(Cl)c1 | -1.41%
42 | CC1(C(=O)NCc2cccc3ccccc23)CCN1Cc1ccc(-c2ccccc2)o1 (centres undefined) | 2.7%
43 | CCNC(=O)COC(=O)CCNC(=O)c1cccc(C)c1 | -2.08%
44 | CN(CCOc1ccccc1)C(=O)c1cc(COc2c(F)cccc2F)on1 | -3.64%
45 | CCCS(=O)(=O)N1CCN(C(=O)c2cccs2)CC1 | 3.16%
46 | CCN(CC)S(=O)(=O)c1ccc(-c2cn3ccc(C)cc3n2)cc1 | 140% (active)
47 | O=C(NCc1cccc(Cl)c1)C1=CC=CN2CCS(=O)(=O)N=C12 | 30.5% (active)
48 | Cc1cc(C)c2c(n1)nn1c(-n3ccnc3)cc(C)nc21 | 27.6% (active)
49 | CCN(C(=O)COC(=O)c1ccc(COc2ccc3c(C)cc(=O)oc3c2)cc1)C1CCS(=O)(=O)C1 (centres undefined) | 44.6% (active)
50 | CCCN1C2=C(C(=O)CCC2)C(c2ccc(O)c(Br)c2)C2=C1CCCC2=O | -1.2%
51 | O=C(CN(C(=O)CNC(=O)c1cccs1)c1cccc(F)c1)NC1CCCCC1 | -0.45%
52 | O=C(COC(=O)c1ncc(Cl)c(Cl)c1Cl)NCc1ccccc1 | 3.15%
53 | O=c1cc(CN2CCN(S(=O)(=O)/C=C/c3ccccc3)CC2)c2ccc(O)cc2o1 | 137% (active)
54 | CC1CCCC(NC(=O)COC(=O)[C@@H]2CC(O)CN2S(=O)(=O)c2ccc3c(c2)OCCO3)C1C (some centres undefined) | 0.53%
55 | COc1ccc(-n2c(C)cc(C(=O)CN3C(=O)NC4(CCc5ccccc54)C3=O)c2C)cc1 (centres undefined) | 1%
56 | CCC(C)N(C(=O)COC(=O)c1nc(Cl)ccc1Cl)C1CCS(=O)(=O)C1 (centres undefined) | 0.03%
57 | Cc1ccc(S(=O)(=O)NCc2nc3ccccc3c(=O)n2N)cc1 | 0.87%
58 | COc1ccc(N2CCN(C(=O)CSc3nnc4ncccn34)CC2)cc1 | -2.52%
59 | CC(C)C1Nc2c(C(=O)O)cccc2C(Nc2ccccc2C(=O)O)C1(C)C (centres undefined) | 107% (active)
